Screening results deposited in PubChem by Broad Institute.
A selection follows.
aSyn 5UTR act = Activators via SNCA 5'UTR binding, MLPCN; 7.1% of 300,000 active; AID 1814; alpha-synuclein 5'UTR reporter, activators screen; activity score, % (tested at 7.5 µM), hits read low; in the data active = activity score below about -60%
Active calls of the source: *; + = active, no number.

SMILES	aSyn 5UTR act
O=c1cc(-c2ccccc2)[nH]c2ccccc12	67.9
c1ccc(CC2CCN(C3=Nc4cccc5cccc3c45)CC2)cc1	-95.5*
O=C(Nc1cccnc1)c1cn(-c2ccccc2)nc1-c1cccs1	-83.9*
COc1cccc(NC(=S)N/N=C2\CC3CCC2(C)C3(C)C)c1 (stereo not given)	-77.8*
COc1cc(/C=C2/C(=N)N3N=C(CC(=O)N4CCOCC4)SC3=NC2=O)ccc1OCc1ccc(F)cc1	-101.7*
O=C(Nc1ccccc1)OCCOc1ccccc1Br	-125.3*
CC(C)(C)Cc1nnc(NC(=O)c2ccc([N+](=O)[O-])cc2)s1	-77.3*
Cc1[nH]c2ccccc2c1/C=N/NC(=O)c1cccc([N+](=O)[O-])c1	-64.6*
COc1ccc(C(=O)Nn2cnc3ccccc3c2=O)c(OC)c1	-88.0*
Fc1ccc2nc3[nH]c4ccccc4c3nc2c1	-160.7*
COc1ccc(/C=C2\CC/C(=C\c3ccc(OC)c(OC)c3)C2=O)cc1OC	-73.9*
O=C(CNS(=O)(=O)c1ccccc1)OCC(=O)c1ccc(OC(=O)c2ccccc2)cc1	-66.7*
CC1CCC(NC(=O)c2cccc(S(=O)(=O)N3CCN(c4ccc(F)cc4)CC3)c2)CC1 (stereo not given)	-72.1*
Nc1ccccc1C(=O)NNC1=C(C(=O)C(F)(F)F)CCC1	-277.8*
O=C(N=C1N=C2C=CC(Br)=CN2Cc2ccccc21)c1ccc([N+](=O)[O-])cc1[N+](=O)[O-]	-105.7*
Cc1cccc(C(=O)Nc2cccc(C(=O)N/N=C/c3ccc4c(c3)OCO4)c2)c1	-109.2*
COc1cc(/C=C/C(=O)NC(=O)c2ccccc2O)ccc1OC(C)=O	-161.2*
Nc1[nH]ncc1N=Nc1ccc(Cl)cc1	-88.8*
CCOC(=O)c1ccc(N=NN(C)C)cc1	-155.6*
COc1ccccc1Nc1nc(NCCO)nc(N)c1[N+](=O)[O-]	61.4
COC(=O)c1cn[nH]c1NC(=S)Nc1ccc(Cl)c(Cl)c1	-100.7*
COc1ccc(C(=O)N/N=C/c2c[nH]c3ccccc23)cc1	-70.5*
COc1ccc2nc(NNC(=O)c3cc(=O)c4ccccc4o3)sc2c1	-88.3*
Cc1cccc(-c2noc(-c3ccccc3C(=O)NCc3ccco3)n2)c1	-61.8*
Cc1cc2nc(N)sc2cc1C	-64.4*
SMILES	aSyn 5UTR act
COC(=O)CSc1nc2ccc(C)cc2cc1C#N	-72.5*
O=C(Nc1ccccc1)c1cnc2n(c1=O)CCS2	-100.4*
O=C(Nc1cccnc1)c1sc2cccc(F)c2c1Cl	-166.2*
O=C(Nc1ccc([N+](=O)[O-])cn1)c1ccc2c(c1)OCO2	-91.0*
CCc1cc(CNC(=O)CCc2nnc(CCCc3ccccc3)o2)on1	-129.1*
c1ccc(-c2cn3c4c(sc3n2)CCCC4)cc1	116.8
Cn1c(=O)c2nc(-c3ccc(Cl)cc3Cl)oc2c2ccccc21	-72.2*
O=C(NCc1cccs1)c1cc2c(s1)-c1ccccc1OC2	-89.8*
COc1ccc(-n2c(C)cc(C(=O)CCl)c2C)cc1	65.4
CCCCC(=O)NC(c1ccc(Cl)cc1Cl)c1ccc2cccnc2c1O (stereo not given)	91.6
Cc1ccc(C(=O)/C=C/c2cn(CN3CCN(C)CC3)c3ccccc23)cc1	-231.2*
O=C(Nc1ccc(-n2cc(Br)cn2)cc1)c1ccncc1	-68.3*
Cn1c(CNc2ccc(Cl)cc2)nc2ccccc21	-176.4*
O=C(Nc1ccccc1)OCCOc1ccccc1	-143.4*
COCCN(C(=O)c1ccco1)c1nnc(-c2ccc(F)cc2)s1	-91.9*
Cc1ccnc(NC(=S)NC(=O)c2cccs2)c1	-270.4*
CCCCS/C(N)=N/N=C/c1ccccc1O	-153.4*
COc1ccc(NC(=O)c2cnn(-c3ccccc3)c2C)cc1	-62.0*
O=C(Nc1ccc(CN2CCOCC2)cc1)c1ccc(-c2cccc(Cl)c2)o1	-83.4*
COC(=O)c1cccc(NC(=O)Nc2ccccc2OC)c1	-64.5*
CSCCNC(=O)c1ccc(C(C)(C)C)cc1	-83.7*
O=C(COc1ccc2c(c1)OCO2)Nc1ccccc1F	-97.9*
Cc1cnc(C(=O)Nc2ccc3c(c2)CCC3)cn1	-136.5*
Cc1c(C(=O)NCc2cccnc2)sc2nc(-c3ccc(F)cc3)cn12	-144.2*
Cc1ccc(NC(=O)CCOc2ccccc2)cc1	-203.2*
SMILES	aSyn 5UTR act
COc1ccc(CCNC(=O)c2cc(-c3ccco3)on2)cc1OC	-77.2*
O=C(Nc1nnc(SCc2ccccc2)s1)c1cc2c(s1)CCCC2	-80.0*
COc1ccc2c(C)c(C)c(=O)oc2c1OC	-84.5*
CC(=Nc1ccc(C)c(C)c1)C1=C(O)CSC1=O	-121.9*
COc1ccc(OCc2ccc(C(=O)O)cc2)cc1	-111.3*
CCC/C(=N/NC(=O)c1ccc2c(c1)OCO2)c1cccs1	-69.3*
FC(F)(F)c1nc2ccccc2n2c(-c3ccc(Cl)cc3)nnc12	107.9
N#C/C(C(=O)N1CCCCC1)=C1\Nc2ccccc2S1	-103.8*
Brc1ccccc1-c1nnc(-c2cccnc2)o1	-106.5*
Cc1ccc2nc3sc(C(=O)N4CCOCC4)c(N)c3cc2c1	99.7
CCCN(CCC)c1ccc(/C=C/c2ccc3cc(OCC)ccc3n2)cc1	-112.1*
COc1ccc(NC(=O)c2ccc3c(c2)OCCO3)cc1OC	-103.9*
